In PubChem BioAssay (Tox21):
Results filed as inconclusive are left out. Activity calls are given as the source filed them. Unless noted, calls follow the shape of the dose curve; as a rule, active = well fitted curve in the direction sought with a large enough effect in the repeat runs; inconclusive = weak or mixed curves; inactive = no such curve, though single readings can be large; an effect the other way counts as inactive or inconclusive.

What was measured:
[1] = target: Retinoic acid receptor RXR-alpha (Homo sapiens) (UniProt P19793); assay: qHTS assay to identify small molecule agonists of the RXR signaling pathway (AID 1159527; calls by dose curve; also: nearly all actives have a fitted effect of over 35% in size)
Retinoic acid receptor RXR-alpha (Homo sapiens), sequence (P19793 whole entry, looked up): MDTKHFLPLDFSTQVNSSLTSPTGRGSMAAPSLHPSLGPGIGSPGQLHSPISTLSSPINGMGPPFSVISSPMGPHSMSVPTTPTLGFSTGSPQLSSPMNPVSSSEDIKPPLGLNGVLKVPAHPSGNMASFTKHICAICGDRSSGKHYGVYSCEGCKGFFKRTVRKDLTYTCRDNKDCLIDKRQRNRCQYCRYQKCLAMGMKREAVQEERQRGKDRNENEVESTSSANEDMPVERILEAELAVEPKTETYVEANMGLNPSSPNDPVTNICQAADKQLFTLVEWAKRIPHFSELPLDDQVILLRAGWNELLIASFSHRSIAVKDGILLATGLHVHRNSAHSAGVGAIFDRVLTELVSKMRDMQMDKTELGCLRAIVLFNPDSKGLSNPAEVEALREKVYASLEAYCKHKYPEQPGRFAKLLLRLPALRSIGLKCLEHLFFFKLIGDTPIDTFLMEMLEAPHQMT
Outline: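 Cells plated at 2,000/well, rested 5 hr at 37 C, pin-dosed with DMSO compound solutions, incubated 16 hr, then loaded with B/G FRET substrate for 2 hr at RT before dual-emission fluorescence reading.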

[2] = qHTS assay to identify small molecule agonists of the RXR signaling pathway - cell viability counter screen (AID 1159529);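 also: HEK 293T cells carrying an RXR-alpha UAS beta-lactamase reporter; series mostly up to about 77 µM; nearly all actives have a fitted effect of over 50% in size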
Outline: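 Steps: seed RXR-alpha-UAS-bla HEK 293T cells in assay medium containing 2% charcoal-stripped FBS; incubate 5 hr; add compounds in DMSO; incubate 16 hr at 37 C; after the bla read, add CellTiter-Glo and read luminescence at 30 min.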

[3] = qHTS assay to identify small molecule antagonists of the retinoid acid receptor (RAR) signaling pathway - cell viability counter screen (AID 1159551); also: nearly all actives have a fitted effect of over 35% in size
Outline: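 Viability of C3RL4 cells is quantified from ATP by luminescence after 6 h treatment at 37 C with compounds and 1 uM retinol.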

[4] = qHTS assay to identify small molecule antagonists of the estrogen related receptor (ERR) signaling pathway from Tox21 library - cell viability counter screen (AID 1224834); also: nearly all actives have a fitted effect of over 30% in size
Outline: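 In this quantitative HTS format, ERR cells receive compounds in DMSO and are incubated for 17.5 h at 37 C. Live-cell protease activity is then detected with CellTiter-Fluor.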

[5] = qHTS assay to identify small molecule antagonists of the constitutive androstane receptor (CAR) signaling pathway - cell viability counter screen (AID 1224837); also: series mostly up to about 92 µM; nearly all actives have a fitted effect of over 45% in size
Outline: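 In quantitative HTS format, compounds at 15 concentrations were applied to HepG2 cells double-transfected with hCAR and CYP2B6-2.2kb under 50 nM CITCO stimulation; live-cell protease activity was read after 23 hr via CellTiter-Fluor.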

[6] = target: Nuclear receptor subfamily 1 group I member 3 (Homo sapiens) (UniProt Q14994); assay: qHTS assay to identify small molecule antagonists of the constitutive androstane receptor (CAR) signaling pathway (AID 1224838); also: nearly all actives have a fitted effect of over 40% in size
Nuclear receptor subfamily 1 group I member 3 (Homo sapiens), sequence (Q14994 whole entry, looked up): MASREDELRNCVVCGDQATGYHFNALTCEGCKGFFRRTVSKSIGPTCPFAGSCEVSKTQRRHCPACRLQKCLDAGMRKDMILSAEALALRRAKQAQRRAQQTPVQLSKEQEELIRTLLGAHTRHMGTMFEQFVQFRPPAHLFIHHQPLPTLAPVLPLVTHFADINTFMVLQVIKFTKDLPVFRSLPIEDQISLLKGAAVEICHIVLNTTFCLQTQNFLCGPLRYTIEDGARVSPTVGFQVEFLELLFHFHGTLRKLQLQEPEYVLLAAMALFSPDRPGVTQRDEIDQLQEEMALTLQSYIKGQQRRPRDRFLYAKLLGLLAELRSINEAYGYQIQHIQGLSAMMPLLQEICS
Outline: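 CITCO-stimulated (50 nM final) HepG2 cells stably transfected with hCAR and CYP2B6-2.2kb luciferase were exposed to compounds at 15 concentrations for 24 h at 37 C/5% CO2. A luciferase reagent was added and luminescence recorded after 30 min.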

[7] = target: Nuclear receptor subfamily 1 group I member 3 (Homo sapiens) (UniProt Q14994); assay: qHTS assay to identify small molecule agonists of the constitutive androstane receptor (CAR) signaling pathway (AID 1224839);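 also: HepG2 cells stably carrying human CAR and a CYP2B6 luciferase reporter; series mostly up to about 92 µM; nearly all actives have a fitted effect of over 15% in size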
Outline: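 Cells were plated and incubated 4 hrs, then dosed with compounds at 15 concentrations. PK11195 was added to 0.75 uM final. After 24 hrs at 37 C, luciferase luminescence was measured.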

[8] = qHTS assay to identify small molecule antagonists of the estrogen related receptor signaling pathway with the pleiotropic PPARgamma coactivator (PGC) from Tox21 10K library - cell viability counter screen (AID 1224840; active = well fitted cell-killing curve with a large enough effect in the repeat runs, not every such curve was filed as active; also: nearly all actives have a fitted effect of over 40% in size)
Outline: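 Viability counter screen, PGC/ERR cells: 17.5 h compound exposure at 37 C, CellTiter-Fluor fluorescence endpoint.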

[9] = qHTS assay to identify small molecule agonists of the constitutive androstane receptor (CAR) signaling pathway - cell viability counter screen (AID 1224836); also: series mostly up to about 92 µM; nearly all actives have a fitted effect of over 45% in size
Outline: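 Cells were seeded and incubated 4 hrs. Compounds were added across 15 concentrations together with PK11195 at 0.75 uM final. Plates were incubated 23 hrs at 37 C. CellTiter-Fluor was added and fluorescence measured.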

[10] = qHTS assay to identify small molecule antagonists of the estrogen related receptor signaling pathway with the pleiotropic PPARgamma coactivator (PGC) from Tox21 10K library (AID 1224841; call rule not given here; also: series mostly up to about 92 µM; actives are mostly falling curves and most rising ones were filed inactive; nearly all actives have a fitted effect of over 50% in size)
Outline: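 In the PGC/ERR line, DMSO solutions of test chemicals are pin-delivered to 2,000 cells/well six hours after dispensing. Following eighteen hours' incubation, One-Glo reagent is added and luminescence recorded.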

[11] = qHTS assay to identify small molecule agonists of the estrogen related receptor signaling pathway with the pleiotropic PPARgamma coactivator (PGC) from Tox21 10K library (AID 1224842); also: nearly all actives have a fitted effect of over 15% in size
Outline: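 PGC/ERR reporter cell line, 2,000 cells per well, incubated 6 h at 37 C before 23 nL compound in DMSO was added. After 18 h at 37 C, One-Glo luminescence read following 30 min at room temperature.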

[12] = qHTS assay to identify small molecule antagonists of the retinoic acid receptor (RAR) signaling pathway (AID 1159552; also: nearly all actives have a fitted effect of over 50% in size)
Outline: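 Retinol at 1 uM final stimulated RARE-luciferase expression in C3RL4 cells exposed to test compounds for 6 hr at 37 C. Reduced luminescence, read 30 min after detection reagent, indicated pathway antagonism.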

[13] = qHTS assay to identify small molecule agonists of the retinoic acid receptor (RAR) signaling pathway (AID 1159553)
Outline: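 Compounds dissolved in DMSO were pinned onto C3RL4 cells seeded the previous day, and plates were held 6 hr at 37 C. RARE-driven luciferase output was then read by luminescence.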

[14] = target: Luciferin 4-monooxygenase (Photinus pyralis) (UniProt P08659); assay: qHTS assay to identify small molecule inhibitors of firefly luciferase (AID 1224835); also: series mostly up to about 120 µM; nearly all actives have a fitted effect of over 25% in size
Luciferin 4-monooxygenase (Photinus pyralis), sequence (P08659 whole entry, looked up): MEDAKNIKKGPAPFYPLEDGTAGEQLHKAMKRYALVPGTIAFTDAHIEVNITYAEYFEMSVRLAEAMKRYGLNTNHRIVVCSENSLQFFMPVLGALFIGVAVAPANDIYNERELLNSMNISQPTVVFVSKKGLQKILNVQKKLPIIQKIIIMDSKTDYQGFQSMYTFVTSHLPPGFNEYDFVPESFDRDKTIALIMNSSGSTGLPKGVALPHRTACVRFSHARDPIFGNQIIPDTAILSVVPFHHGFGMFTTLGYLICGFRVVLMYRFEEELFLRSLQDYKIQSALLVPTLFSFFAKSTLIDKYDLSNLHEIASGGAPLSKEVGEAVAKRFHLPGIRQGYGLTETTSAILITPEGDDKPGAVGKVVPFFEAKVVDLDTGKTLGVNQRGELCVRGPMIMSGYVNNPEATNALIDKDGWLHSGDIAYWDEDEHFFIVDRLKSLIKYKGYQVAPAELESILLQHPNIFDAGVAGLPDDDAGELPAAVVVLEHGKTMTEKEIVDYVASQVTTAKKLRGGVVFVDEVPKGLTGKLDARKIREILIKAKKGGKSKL
Outline: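 Biochemical qHTS: compounds run as interplate titrations against purified firefly enzyme, with D-luciferin and ATP each at its KM concentration. Light output recorded by CCD imaging.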

Measured: Potency

CCOC(=O)[C@H](CCc1ccccc1)N[C@@H](C)C(=O)N1C(=O)N(C)C[C@H]1C(=O)O
inactive: [1] | [2] | [3] | [4] | [5] | [6] | [7] | [8]

O=S(=O)(O)CCN1CCN(CCO)CC1
not listed: [3] | [12] | [13] | [14]
inactive: all other assays above

CC(=O)OC(C)OC(=O)C(C)c1ccc(-c2ccccc2)c(F)c1 (stereo unspecified)
not listed: [3] | [6] | [10] | [11] | [14]
inactive: all other assays above

Cc1cccc2nccnc12
inactive: [1] | [2] | [12] | [4] | [5] | [8]

OCCC(F)(F)C(F)(F)C(F)(F)C(F)(F)C(F)(F)C(F)(F)C(F)(F)C(F)(F)F
not listed: [3] | [9] | [11] | [12] | [13]
inactive: all other assays above

Brc1ccc(-c2ccccc2)cc1
not listed: [3] | [10] | [11] | [12] | [14]
inactive: all other assays above

CCCCCCN
inactive: [1] | [2] | [12] | [4] | [14] | [9] | [5] | [8]

CC/C=C\CC1=C(C)CCC1=O
not listed: [3] | [12] | [13] | [14]
inactive: all other assays above

ClCCCl
not listed: [3] | [10] | [12] | [13] | [14]
inactive: all other assays above

CC(C(=O)O)c1ccc2c(c1)CC(=O)c1ccccc1S2 (stereo unspecified)
not listed: [3] | [9] | [12] | [13]
inactive: all other assays above

CC(=O)NCCCCCC(=O)O
inactive: [1] | [2] | [4] | [14] | [5] | [6] | [7] | [8]

COc1ccc(S(=O)(=O)N2c3ccc(Cl)cc3[C@@](O)(c3ccccc3Cl)[C@H]2C(=O)N2CCC[C@@H]2C(N)=O)cc1OC
inactive: [1] | [2] | [13] | [4] | [9] | [5] | [8]

C[C@@H]1O[C@@H](O[C@@H]2[C@@H](O)[C@H](OCCc3ccc(O)c(O)c3)O[C@H](CO[C@@H]3O[C@H](CO)[C@@H](O)[C@H](O)[C@H]3O)[C@H]2OC(=O)/C=C/c2ccc(O)c(O)c2)[C@H](O)[C@H](O)[C@H]1O
not listed: [3] | [4] | [10] | [11] | [14]
inactive: all other assays above

NS(=O)(=O)c1ccc(NC(=O)CCC(=O)O)cc1
not listed: [3] | [10] | [11] | [12] | [13]
inactive: all other assays above
